Inconclusive results are not listed. Activity calls are given as the source filed them. Calls come from the whole dose curve; as a rule, active = well fitted curve in the direction sought with a large enough effect in the repeat runs; inconclusive = weak or mixed curves; inactive = no such curve, though single readings can be large; an effect the other way counts as inactive or inconclusive.
Potency is the fitted concentration of half-maximal effect.

The nature of one assay: qHTS assay for identifying genotoxic compounds that show differential cytotoxicity against isogenic chicken DT40 cell lines with known DNA damage response pathways - wild type cell line (AID 743012). Note: nearly all actives have a fitted effect of over 60% in size. Particulars: DT40 wild type chicken cells viability, CellTiter-Glo, 40 h; series mostly up to 68.4 µM. Summed up:
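Wild-type DT40 cells (300/well) exposed to compounds for 40 hours at 37 C/5% CO2. Viability read by CellTiter-Glo luminescence after 30 min at room temperature.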
In general terms: Quantitative high-throughput screening tests each substance at several concentrations.
`C[C@@H]1CCC2[C@@H](C)[C@@H](O)O[C@@H]3O[C@@]4(C)CC[C@@H]1[C@@]23OO4` (stereo partly drawn): the Potency is 119 nM (active). On the same count and under the same terms, with `CCc1ccc2c(c1)N(CC(C)CN(C)C)c1ccccc1S2` (stereo not drawn) the figure was 6680 nM (active); with `C=CCNC1=C2C[C@@H](C)C[C@H](OC)[C@H](O)[C@@H](C)/C=C(\C)[C@H](OC(N)=O)[C@@H](OC)/C=C\C=C(/C)C(=O)NC(=CC1=O)C2=O`, 335 nM (active).

With `CC[C@@H](C(=O)O)[C@@H]1O[C@@H]([C@@H](C)[C@H](O)[C@H](C)C(=O)[C@H](CC)[C@H]2O[C@]3(C=C[C@@H](O)[C@]4(CC[C@@](C)([C@H]5CC[C@](O)(CC)[C@H](C)O5)O4)O3)[C@H](C)C[C@@H]2C)[C@@H](C)C[C@@H]1C`, the Potency was 237 nM (active).

A short description of a further assay: qHTS assay for identifying genotoxic compounds that show differential cytotoxicity against isogenic chicken DT40 cell lines with known DNA damage response pathways - Rev3 mutant cell line (AID 743014). Note: nearly all actives have a fitted effect of over 55% in size. As to conditions: chicken DT40 Rev3-/- viability, CellTiter-Glo, 40 h; series mostly up to 68.4 µM.
In the case of `C[C@@H]1CCC2[C@@H](C)[C@@H](O)O[C@@H]3O[C@@]4(C)CC[C@@H]1[C@@]23OO4` (stereo partly drawn), the Potency was 133 nM (active).

`CCc1ccc2c(c1)N(CC(C)CN(C)C)c1ccccc1S2` (stereo not drawn): the Potency was 5310 nM (active).

`C=CCNC1=C2C[C@@H](C)C[C@H](OC)[C@H](O)[C@@H](C)/C=C(\C)[C@H](OC(N)=O)[C@@H](OC)/C=C\C=C(/C)C(=O)NC(=CC1=O)C2=O`: the Potency is 473 nM (active). On to `CC[C@@H](C(=O)O)[C@@H]1O[C@@H]([C@@H](C)[C@H](O)[C@H](C)C(=O)[C@H](CC)[C@H]2O[C@]3(C=C[C@@H](O)[C@]4(CC[C@@](C)([C@H]5CC[C@](O)(CC)[C@H](C)O5)O4)O3)[C@H](C)C[C@@H]2C)[C@@H](C)C[C@@H]1C`, for which the Potency was 168 nM (active).

The nature of another assay: qHTS assay for identifying genotoxic compounds that show differential cytotoxicity against isogenic chicken DT40 cell lines with known DNA damage response pathways - Rad54/Ku70 mutant cell line (AID 743015). Note: nearly all actives have a fitted effect of over 60% in size. Particulars: DT40 Rad54/Ku70 mutant viability, CellTiter-Glo, 40 h; series mostly up to 66.8 µM.
With `O=C(O)[C@H](CC(=O)N1C[C@H]2CCCC[C@H]2C1)Cc1ccccc1`, the Potency entry is “inactive”. Same read-out and setting: with `C[C@@H]1CCC2[C@@H](C)[C@@H](O)O[C@@H]3O[C@@]4(C)CC[C@@H]1[C@@]23OO4` (stereo partly drawn) the figure was 47.3 nM (active); with `CC(C)(CO)[C@@H](O)C(=O)NCCCC(=O)O`, “inactive”.

For the molecule `CCc1ccc2c(c1)N(CC(C)CN(C)C)c1ccccc1S2` (stereo not drawn), the Potency is 8410 nM (active). Same read-out and setting: with `C=C1CC2C3CCC4=CC(=O)C=C[C@]4(C)[C@@]3(F)[C@@H](O)C[C@]2(C)[C@@]1(O)C(=O)COC(C)=O` (stereo partly drawn) the entry was “inactive”.

`O=C(O)c1cc(N=Nc2ccc(O)c(C(=O)O)c2)ccc1O`: the Potency result was “inactive”. On the same count and under the same terms, with `NC(=O)OC[C@@H]1[C@H](NC(=O)/C(=N\OCC(=O)O)c2csc(N)n2)C(=O)N1S(=O)(=O)O` the entry was “inactive”. The same measure, in the same setting: with `O=C(Nc1ccc(O)cc1)c1ccccc1O` the entry was “inactive”; with `O=C(CCCCCCCCCCCCC1CCCC1)Nc1ccc(S(=O)(=O)c2ccc(NC(=O)CCCCCCCCCCCCC3CCCC3)cc2)cc1`, “inactive”; with `c1ccc2cc(C3=NCCN3)ccc2c1`, 18800 nM (active). Same read-out and setting: with `O=C(OCc1ccccc1)c1cccnc1` the figure was 6680 nM (active); with `O=C(O)c1cc2ccccc2c(Cc2c(O)c(C(=O)O)cc3ccccc23)c1O`, “inactive”. In the case of `O=C(OCCO)c1ccccc1O`, the Potency entry was “inactive”.

`C=CCNC1=C2C[C@@H](C)C[C@H](OC)[C@H](O)[C@@H](C)/C=C(\C)[C@H](OC(N)=O)[C@@H](OC)/C=C\C=C(/C)C(=O)NC(=CC1=O)C2=O`: the Potency is 376 nM (active). Still for that read-out and setting: with `CC(Oc1ccccc1)C(=O)N[C@@H]1C(=O)N2[C@@H]1SC(C)(C)[C@@H]2C(=O)O` (stereo partly drawn) the entry was “inactive”. As for `CC[C@@H](C(=O)O)[C@@H]1O[C@@H]([C@@H](C)[C@H](O)[C@H](C)C(=O)[C@H](CC)[C@H]2O[C@]3(C=C[C@@H](O)[C@]4(CC[C@@](C)([C@H]5CC[C@](O)(CC)[C@H](C)O5)O4)O3)[C@H](C)C[C@@H]2C)[C@@H](C)C[C@@H]1C`, the Potency was 237 nM (active).

For the molecule `CCN(CC)CCOC(=O)c1cccnc1`, the Potency entry is “inactive”. On the same count and under the same terms, with `COc1ccc(-c2noc(CC(=O)O)c2-c2ccc(OC)cc2)cc1` the entry was “inactive”; with `COc1cc2c(cc1OC)CC(=O)N(CCCN(C)C[C@H]1Cc3cc(OC)c(OC)cc31)CC2`, 9440 nM (active). Same read-out and setting: with `CNC(=O)[C@H](Cc1c[nH]c2ccccc12)NC(=O)[C@@H](CC(=O)NO)CC(C)C` the figure was 33500 nM (active).

The values above are taken from PubChem BioAssay (Tox21).
